Structures are written as SMILES. Results filed as inconclusive are left out. Active and inactive are the calls of the source. Calls come from the whole dose curve; as a rule, active = well fitted curve in the direction sought with a large enough effect; inconclusive = small, poorly fitted or top-dose-only effect, or another doubt; inactive = no such curve, though single readings can be large; an effect the other way counts as inactive or inconclusive.

The subject of experiment [1] is Zika virus NS2B-NS3 protease (linked construct). The experiment is described as follows: 384 well plate NINDS Rhodamine confirmatory qHTS for Zika virus inhibitors (AID 1347164). Note: nearly all actives have a fitted effect of over 65% in size. Note: potency is the fitted concentration of half-maximal effect. The conditions noted are these: rhodamine-110 peptide substrate fluorescence; series mostly up to 100 µM. In a few lines:
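Compounds are incubated about 15 minutes with linked protease (5, 30 or 60 nM final). Rhodamine 110-tagged Ac-LKRR substrate (10 microM final) is added and fluorescence measured after 25 minutes.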
For orientation: qHTS replaces the single test concentration by a dilution series.

Experiment [2] in a line: Vero cells viability qHTS for Zika virus inhibitors (AID 1347167). The conditions noted are these: cytotoxicity counter-screen (Zika); series mostly up to 45.9 µM. In a few lines: (§1)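 To flag cytotoxic protease inhibitors, viability is measured by ATP-dependent luminescence (CellTiter Glo) after cells attached overnight receive compound for 24 to 48 hours in DMEM with 4% FBS.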

Experiment [3] in a line: HepG2 cells viability qHTS for Zika virus inhibitors (AID 1347168). Conditions: Zika counter-screen; series mostly up to 45.9 µM. A digest of the protocol: as §1
Experiment [4] can be described thus: Tertiary RLuc qRT-PCR qHTS assay for Zika virus inhibitors (AID 1347169). Note: nearly all actives have a fitted effect of over 55% in size. Note: potency is the fitted concentration of half-maximal effect. The conditions noted are these: infected Vero cells, reporter luminescence, 48-72 h; series mostly up to 26.6 µM. In a few lines: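 Orthogonal cell-based infection assay using recombinant ZIKV-RLuc (Cambodian) in Vero cells; compound added prior to virus at MOI 1-2. Incubation lasts 48-72 hrs at 37 degrees C before live-cell Renilla substrate is added and luminescence measured.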
(Quantitative PCR measures a nucleic acid by following its amplification.)

Experiment [5] can be described thus: OV-KATE Cancer Cell Toxicity qHTS against the NCATS CANVASS Library (AID 1347345). Note: potency is the fitted concentration of half-maximal effect. The conditions noted are these: OV-KATE cells viability, CellTiter-Glo luminescence, 72 h. In a few lines: (§2)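 Toxicity is measured over 72 h of compound exposure at 37 degrees C under 5% CO2. Each well holds 1000 cells, pre-incubated for 4 hours before dosing across an 11-point range. CellTiter-Glo luminescence gives viability.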

Experiment [6] in a line: HPAF-II Cancer Cell Toxicity qHTS against the NCATS CANVASS Library (AID 1347346). Note: potency is the fitted concentration of half-maximal effect; nearly all actives have a fitted effect of over 55% in size. Conditions: HPAF-II viability, CellTiter-Glo ATP luminescence, 72 h. A digest of the protocol:
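1000 HPAF-II cells/well; 4 h pre-incubation; 11-pnt compound titration; 72 h, 37 degrees C/5% CO2; CellTiter-Glo, 15 min RT; luminescence read.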

Experiment [7] can be described thus: UWB1.289 Cancer Cell Toxicity qHTS against the NCATS CANVASS Library (AID 1347347). Note: potency is the fitted concentration of half-maximal effect; nearly all actives have a fitted effect of over 60% in size. Conditions: UWB1.289 viability, CellTiter-Glo luminescence, 72 h. A digest of the protocol: as §2
Experiment [8] in a line: OV-SAHO Cancer Cell Toxicity qHTS against the NCATS CANVASS Library (AID 1347348). Note: potency is the fitted concentration of half-maximal effect; nearly all actives have a fitted effect of over 55% in size. Conditions: OV-SAHO viability, CellTiter-Glo luminescence, 72 h. In a few lines:
as §2

Experiment [9] can be described thus: Panc-1005 Cancer Cell Toxicity qHTS against the NCATS CANVASS Library (AID 1347349). Note: potency is the fitted concentration of half-maximal effect; nearly all actives have a fitted effect of over 60% in size. Conditions: Panc-1005 viability, CellTiter-Glo luminescence, 72 h. In a few lines: as §2
Experiment [10] is described as follows: U-118MG Cancer Cell Toxicity qHTS against the NCATS CANVASS Library (AID 1347351). Note: potency is the fitted concentration of half-maximal effect. The conditions noted are these: U-118MG viability, CellTiter-Glo luminescence, 72 h. A digest of the protocol:
as §2

Experiment [11] in a line: COV-362 Cancer Cell Toxicity qHTS against the NCATS CANVASS Library (AID 1347352). Note: potency is the fitted concentration of half-maximal effect. The conditions noted are these: COV-362 viability, CellTiter-Glo luminescence, 72 h. In a few lines: (§3)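 1000 cells/well, 4 h pre-incubation 37 °C/5% CO2; 11-pnt titration; 72 h; CellTiter-Glo 15 min RT, luminescence.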
A short description of experiment [12]: A2780 Cisplatin Sensitive Ovarian Cancer Cell Toxicity qHTS against the NCATS CANVASS Library (AID 1347353). Note: potency is the fitted concentration of half-maximal effect; nearly all actives have a fitted effect of over 60% in size. The conditions noted are these: A2780 ovarian cancer viability, ATPLite luminescence, 72 h. A digest of the protocol:
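750 cells/well, 4 h settle; 11-pt cpd titration; 72 h, 37 °C, 5% CO2; ATPLite 10 min RT; luminescence read.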

The nature of experiment [13]: HEK-293 Cancer Cell Toxicity qHTS against the NCATS CANVASS Library (AID 1347355). Note: potency is the fitted concentration of half-maximal effect; nearly all actives have a fitted effect of over 65% in size. Conditions: HEK-293 viability, CellTiter-Glo luminescence, 72 h. A digest of the protocol: as §3
A short description of experiment [14]: HPAF-II 24hr Apoptosis Induction qHTS against the NCATS CANVASS Library (AID 1347356). The conditions noted are these: HPAF-II caspase-3/7 Caspase-Glo luminescence; series mostly up to 46.1 µM. A digest of the protocol: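 500 HPAF-II cells/well; compounds in 11-pnt qHTS; 24 h, 37 C/5% CO2; Caspase-Glo 3/7 added, 15 min RT dark; luminescence read. Doxorubicin control.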

Experiment [15] can be described thus: HEK293 18hr Apoptosis Induction qHTS against the NCATS CANVASS Library (AID 1347357). The conditions noted are these: HEK293 caspase-3/7 Caspase-Glo luminescence; series mostly up to 46.1 µM. In a few lines:
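Luminescent caspase-3/7 signal is measured in HEK293 cells exposed for 18 hours to an 11-point concentration series; doxorubicin serves as the plate control.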

The nature of experiment [16]: HPAF-II 12hr Apoptosis Induction qHTS against the NCATS CANVASS Library (AID 1347358). Conditions: HPAF-II caspase-3/7 Caspase-Glo luminescence; series mostly up to 46.1 µM. A digest of the protocol:
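Caspase-Glo 3/7 luminescence (DEVD substrate) reports caspase activity in HPAF-II cells after 12 h compound treatment at 37 degrees C. Compounds were tested in an 11-point series. Doxorubicin served as control.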

A short description of experiment [17]: HEK293 24hr Apoptosis Induction qHTS against the NCATS CANVASS Library (AID 1347359). The conditions noted are these: HEK293 caspase-3/7 activation, Caspase-Glo luminescence; series mostly up to 46.1 µM. A digest of the protocol:
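HEK293 cells (500/well, DMEM + 10% FBS) were exposed to compounds in an 11-point series for 24 hours at 37 degrees C, then caspase-3/7 activity was read by Caspase-Glo DEVD luciferase luminescence after 15 min.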

Experiment [18] in a line: HPAF-II 18hr Apoptosis Induction qHTS against the NCATS CANVASS Library (AID 1347360). Conditions: HPAF-II caspase-3/7 luminescence; series mostly up to 46.1 µM. In a few lines: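 Apoptosis was scored as caspase-3/7 activity in HPAF-II pancreatic cancer cells treated 18 hours with an 11-point concentration series.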
Experiment [19] in a line: HEK293 12hr Apoptosis Induction qHTS against the NCATS CANVASS Library (AID 1347361). The conditions noted are these: HEK293 caspase-3/7 Caspase-Glo luminescence; series mostly up to 46.1 µM. A digest of the protocol: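 Apoptosis in HEK293 was scored as caspase-3/7 luminescence following 12 h treatment with a compound concentration series in qHTS format.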
In experiment [20] the test system is NAD(P)H diaphorase (Clostridium kluyveri). Description: Diaphorse counterscreen qHTS: Assay Interference Panel against the NCATS CANVASS Library (AID 1347362). Conditions: Diaphorase enzyme, resazurin to resorufin fluorescence; series mostly up to 57.5 µM. In a few lines:
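Clostridium kluyveri diaphorase in PBS with 0.01% Tween-20 was preincubated 15 min at room temperature in the dark with compounds (11-point series). Resorufin fluorescence (ex 525/20, em 598/25) was read 5 min after adding resazurin/NADH.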

For the molecule `CC1(C)CC[C@]2(C(=O)O)CC[C@]3(C)C(=CCC4[C@@]5(C)C[C@@H](O)[C@H](O)C(C)(C)C5CC[C@]43C)C2C1` (some centres undefined), the Potency in experiment [1] was 6.31 µM (active); in experiment [4] it was 9.06 µM (active). Also, the molecule was called inactive in experiment [2] and in [3].

As to `COc1ccc(Cl)c(Nc2nc3ccccc3nc2NS(=O)(=O)c2cccc(NC(=O)C(C)(C)N)c2)c1`, the Potency is 3.98 µM (active) in experiment [1] and 14.7 µM (active) in experiment [4]. In addition, the call in experiment [2] and in [3] was inactive.

For the molecule `CCc1c(-c2ccccc2)c(-c2ccccc2)nn1-c1ccccc1-c1cccc(OCC(=O)O)c1`, in [1], the Potency is 2.51 µM (active). Also, the call in experiment [2] and in experiment [3] was inactive.

With `CC(C)(C)Nc1nc2cc(Cl)c(Cl)cc2nc1S(C)(=O)=O`, the Potency in experiment [4] is 10.4 µM (active).

As for `CC(C)CC(=O)OC1OC=C(CO[C@@H]2O[C@H](CO)[C@@H](O)[C@H](O)[C@H]2O)C2CC(O)C(O)(CO)C12` (some centres undefined), the Potency entry in [4] was “inactive”.

As to `COc1ccc(C(=O)n2c(C)c(Cc3cccc(O[C@@H](C)C(=O)O)c3)c3cc(OC(F)(F)F)ccc32)cc1`, in experiment [1], the Potency entry was “inactive”. Further, the molecule was classed as inactive in experiment [2] and in experiment [3].

In the case of `O=S(=O)(c1ccccc1)c1cnc2c(N3CCNCC3)cccc2c1`, in experiment [4], the Potency result is “inactive”.

As to `C=CC/C=C\C/C=C\CCCCCCCc1cccc(O)c1C(=O)O`, the Potency entry in [1] and in experiment [4] was “inactive” in each case. Besides, the molecule was called inactive in experiment [2] and in experiment [3].

On to `Cc1cc(=O)oc2c(C=O)c(O)ccc12`, for which, in experiment [4], the Potency entry is “inactive”.

On to `CC1(C)CC2=C3C=CC4C5(C)CCC(O)C(C)(C)C5CCC4(C)C3(C)CCC2(C)C(O)C1` (centres undefined), for which the molecule was called inactive in [2] and in experiment [3].

On to `O=C(N/N=C/c1ccc(O)c(O)c1)c1cc2ccccc2cc1O`, for which the Potency in [1] is 0.447 µM (active); in experiment [4], 6.18 µM (active). For the same molecule, the molecule was classed as inactive in [2] and in [3].

On to `CCCCCCOc1cc2c(cc1N(C)c1ncc(C(=O)O)cn1)C(C)(C)CCC2(C)C`, for which the Potency is 3.16 µM (active) in [1] and 20.8 µM (active) in experiment [4]. Also, the outcome in experiment [2] and in experiment [3] was inactive.

On to `C=C1C(=O)O[C@H]2C1[C@H](OC(=O)/C(=C/CO)COC(=O)/C(C)=C/CO)CC(=C)[C@@H]1CC(=O)[C@@H](C)[C@@H]12` (some centres undefined), for which the Potency entry in experiment [4] was “inactive”.

With `CC1=C(C(=O)OCc2ccccc2)C(c2ccc(-c3ccccc3)cc2)NC(=O)N1CCCCCC(=O)O` (centres undefined), the Potency in [1] is 0.631 µM (active); in experiment [4], 23.4 µM (active). The molecule was called inactive in experiment [2] and in experiment [3].

Regarding `C=C[C@H]1[C@H](O[C@@H]2O[C@H](CO)[C@@H](O)[C@H](O)[C@H]2O)OC=C(C(=O)OC)[C@H]1CCOC(=O)c1cc(O)c(O)c(O)c1`, the call in experiment [2] and in experiment [3] was inactive. In [4], the Potency result was “inactive”.

Take `CC(C)c1cccc2c(-c3ccccc3)cc(-c3ccc(-c4ccc(C(=O)O)cc4)[nH]3)nc12`: the Potency entry in [1] was “inactive”. Moreover, the result in experiment [2] and in [3] was inactive.

For the molecule `O=C(O)Cc1ccc2oc(-c3ccc(NC(=O)/C=C/c4ccc(Br)cc4)c(F)c3)nc2c1`, the Potency entry in experiment [1] and in [4] was “inactive” throughout. Further, the molecule was called inactive in [2] and in experiment [3].

On to `COc1cc(Nc2nc3ccccc3nc2NS(=O)(=O)c2ccc(NC(=O)c3ccc(OC)c(C)c3)cc2)cc(OC)c1`, for which the Potency in [1] was 22.4 µM (active). Also, the result in experiment [2] and in experiment [3] was inactive.

On to `O=[N+]([O-])c1cccc2[nH]c(CNc3nc(N4CCOCC4)nc4c3ncn4-c3ccsc3)nc12`, for which the Potency in [4] was 0.117 µM (active).

For the molecule `C=C1C(=O)O[C@H]2[C@H]1CC/C(C)=C/CC[C@@]1(C)O[C@@H]21`, the Potency is 6.66 µM (active) in experiment [5]; 21.1 µM (active) in [6]; 11.8 µM (active) in experiment [7]; 7.47 µM (active) in experiment [8]; 6.68 µM (active) in experiment [9]; 6.68 µM (active) in experiment [10]. Further, the Potency is 18.8 µM (active) in experiment [11], 2.96 µM (active) in [12] and 7.43 µM (active) in experiment [13]. Also, the result in [14], in [15], in experiment [16], in experiment [17], in [18] and in experiment [19] was inactive. The molecule was called inactive in experiment [20].

Consider `CC1(C)CCC(C)(C)c2cc(C3(c4ccc(C(=O)O)cc4)OCCO3)ccc21`, for which the molecule was classed as inactive in [2] and in experiment [3].

As for `OC/C=C/C=C/[C@H]1Cc2cc(O)cc(O)c2O1`, in experiment [4], the Potency entry was “inactive”.

With `Nc1ncnc2c([C@@H]3N[C@H](CO)[C@@H](O)[C@H]3O)c[nH]c12`, in experiment [1], the Potency entry is “inactive”. Further, the result in experiment [2] and in [3] was inactive.

Regarding `O=C(Nc1ccc(S(=O)(=O)Nc2nccs2)cc1)C(c1ccccc1)c1ccccc1`, the values for the Potency in experiment [1] and in experiment [4] were 50.1 µM (active) and 20.8 µM (active), respectively. The call in [2] and in experiment [3] was inactive.

Regarding `O=C(O)/C=C/c1ccc(-c2ccc(O)c(C34CC5CC(CC(C5)C3)C4)c2)cc1`, the Potency in experiment [1] was 3.55 µM (active); in experiment [4], 0.415 µM (active). The molecule was called inactive in [3].

For `O=C1OCc2cc3cccc(O[C@@H]4O[C@H](CO)[C@@H](O)[C@H](O)[C@H]4O)c3c(O)c21`, the Potency result in experiment [4] was “inactive”.

As for `N#CC(c1ccnc(OCc2ccc(CN3CCOCC3)cc2)n1)c1nc2ccccc2s1` (centres undefined), the Potency in experiment [1] was 5.01 µM (active). Further, the result in experiment [2] and in [3] was inactive.

The record behind these values is PubChem BioAssay (NCATS).
